# Measurements as given in PubChem BioAssay (Tox21).
# Several values for one entry are separate records, joined by “and”; a condition that tells them apart may be missing. Equal values may be shown once. Results filed as inconclusive are left out. Where a call stands in place of a potency, no number is given. More than one record can exist for a structure, and the calls need not agree. Activity calls are given as the source filed them. Unless noted, the call rests on the fitted dose curve; in most records, active means well fitted curve in the direction sought with a large enough effect in the repeat runs; inconclusive means weak or mixed curves; inactive means no such curve, though single readings can be large; an effect the other way counts as inactive or inconclusive.
# Columns and labels:
# [1] = qHTS assay for small molecule agonists of the p53 signaling pathway (AID 651631; calls by dose curve; further: nearly all actives have a fitted effect of over 15% in size; further: potency means the concentration at half of the fitted maximal effect)
# Procedure, shortened: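 Read-out is beta-lactamase FRET fluorescence measured 2 h after substrate addition at room temperature, in HCT-116 cells with a p53 response element-driven reporter exposed to compounds for 16 h at 37 °C.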
# [2] = qHTS assay for small molecules that induce genotoxicity in human embryonic kidney cells expressing luciferase-tagged ATAD5 (AID 651632); further: nearly all actives have a fitted effect of over 15% in size; further: potency means the concentration at half of the fitted maximal effect
# Procedure, shortened: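 Increased luciferase signal from ATAD5-tagged reporter cells indicates DNA-damage-driven ATAD5 induction. HEK293T cells are treated for 16 hr at 37C before detection with Amplite.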
# [3] = qHTS assay for small molecules that induce genotoxicity in human embryonic kidney cells expressing luciferase-tagged ATAD5 - cell viability (AID 651634; calls by dose curve; further: nearly all actives have a fitted effect of over 25% in size; further: potency means the concentration at half of the fitted maximal effect)
# Procedure, shortened: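 Cytotoxicity counterscreen in HEK293T cells bearing an ATAD5-luciferase reporter: live-cell protease activity measured by CellTiter-Fluor fluorescence after 15.5 hr compound exposure.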
# [4] = qHTS assay for small molecule disruptors of the mitochondrial membrane potential - cell viability (AID 720634; calls by dose curve; further: nearly all actives have a fitted effect of over 20% in size; further: potency means the concentration at half of the fitted maximal effect)
# Procedure, shortened: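 After overnight attachment at 37 C, HepG2 cells received compound or DMSO vehicle for 1 hr. Viability is then taken from ATP-driven luminescence following a 30 min room-temperature CellTiter-Glo step.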
# [5] = qHTS assay to test for compound auto fluorescence at 590 nm (red) in HepG2 cells (AID 720674); further: potency means the concentration at half of the fitted maximal effect
# Procedure, shortened: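 Compound auto-fluorescence is scored relative to Rose Bengal sodium, measured at 540/590 nm in live HepG2 cultures after 1 hr compound contact (37 C, 5% CO2).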
# [6] = qHTS assay to test for compound auto fluorescence at 535 nm (green) in HepG2 cells (AID 720675); further: potency means the concentration at half of the fitted maximal effect
# [7] = qHTS assay to test for compound auto fluorescence at 460 nm (blue) in HEK293 cells (AID 720678)
# Procedure, shortened: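 Blue-channel (Ex/Em 405/460 nm) intensity measured in HEK293 cultures after overnight compound exposure at 37C; signal expressed relative to triamterene. Cells plated 2,000 per well in 10% dialyzed FBS medium and allowed 4-5 hr to attach.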
# [8] = qHTS assay to test for compound auto fluorescence at 590 nm (red) in HEK293 cells (AID 720679); further: potency means the concentration at half of the fitted maximal effect
# Procedure, shortened: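 Red-channel autofluorescence (Ex/Em 540/590 nm; Rose Bengal sodium reference) was measured after overnight 37C, 5% CO2 exposure of attached HEK293 cells, 2,000 per well in medium with 10% dialyzed FBS.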
# [9] = qHTS assay for small molecule disruptors of the mitochondrial membrane potential (AID 720635); further: potency means the concentration at half of the fitted maximal effect
# Procedure, shortened: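 HepG2 cells (2,000/well) attached overnight at 37C, then took compound for 1 hr at 37C, 5% CO2. Mito-MPS dye was added for 30 min; fluorescence was read at 490/535 nm (monomers) and 540/590 nm (aggregates).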
# [10] = qHTS assay for small molecule agonists of the p53 signaling pathway - cell viability (AID 651633; calls by dose curve; further: nearly all actives have a fitted effect of over 30% in size; further: potency means the concentration at half of the fitted maximal effect)
# Procedure, shortened: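 p53RE-bla cells, seeded at 4,000 per well and rested 5 h at 37 C/5% CO2, received compounds in DMSO for 16 h at 37 C. CellTiter-Glo was then added, and luminescence was read after 30 min at room temperature to gauge cytotoxicity.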
# Tags describe the fitted curve by direction and shape or compound fluorescence and quenching.
SMILES,Potency [1],Potency [2],Potency [3],Potency [4],Potency [5],Potency [6],outcome [7],Potency [8],Potency [9],Potency [10],"fluorescence, relative to Rose Bengal [5]","fluorescence, % of fluorescein control [6]","fluorescence, % of triamterene [7]","fluorescence, % of fluorescent control [8]"
CNCCCC12CCC(c3ccccc31)c1ccccc12,inactive,inactive,inactive,inactive,inactive,inactive,inactive,inactive,–,–,–,–,–,–
COC(C)COC(C)COC(C)CO (configuration not stated),inactive,inactive,inactive,inactive,inactive,inactive,inactive,inactive,inactive,–,–,–,–,–
CC(C)(C)NC(=O)[C@H]1CC[C@H]2[C@@H]3CC[C@H]4NC(=O)C=C[C@]4(C)[C@H]3CC[C@]12C,inactive,inactive,inactive,inactive,inactive,inactive,inactive,inactive,inactive,–,–,–,–,–
CCCCCCCCCCCO,inactive,inactive,inactive,inactive,inactive,inactive,inactive,inactive,inactive and 21.7 µM (active),–,–,–,–,–
Cn1cnc([N+](=O)[O-])c1Sc1ncnc2nc[nH]c12,24.2 µM (active),inactive,–,inactive,inactive,inactive,inactive,inactive,23.7 µM (active),0.68 µM (active),–,–,–,–
Brc1cc(Oc2cc(Br)c(Br)c(Br)c2Br)c(Br)c(Br)c1Br,inactive,inactive,inactive,inactive,inactive,inactive,inactive,inactive,–,–,–,–,–,–
O=CCc1ccccc1,inactive,inactive,inactive,inactive,inactive,inactive,inactive,inactive,inactive and 54.5 µM (active),–,–,–,–,–
NNc1ccc(C(=O)O)cc1,inactive,–,inactive,inactive,inactive,inactive,inactive,inactive,–,inactive,–,–,–,–
Nc1ccccc1N,62.6 µM (active) and 27.3 µM (active),2.43 µM (active),inactive,inactive,inactive,–,inactive,inactive,314 nM (active) and 686 nM (active),–,–,–,–,–
C[Si](C)(C)O[Si](C)(C)C,inactive,inactive,inactive,inactive,inactive,inactive,inactive,inactive,inactive,–,–,–,–,–
COC(=O)CCC(=O)OC,inactive,inactive,inactive,inactive,inactive,inactive,inactive,inactive,inactive,–,–,–,–,–
OCCO,inactive,inactive,inactive,inactive,inactive,inactive,inactive,inactive,inactive,–,–,–,–,–
COc1cccc2c1C(=O)c1c(O)c3c(c(O)c1C2=O)C[C@@](O)(C(=O)CO)C[C@@H]3O[C@H]1C[C@H](N)[C@H](O)[C@H](C)O1,inactive and 596 nM (active) and 243 nM (active),inactive and 376 nM (active),–,inactive,inactive,inactive,inactive,inactive,inactive and 2.73 µM (active),–,–,–,–,–
Cc1cccc([N+](=O)[O-])c1C,inactive,inactive,inactive,inactive,inactive,inactive,inactive,inactive,inactive,–,–,–,–,–
C#C[C@]1(O)CC[C@H]2[C@@H]3CCc4cc(OC)ccc4[C@H]3CC[C@@]21C,inactive,inactive,inactive,inactive,inactive,inactive,inactive,inactive,19.3 µM (active),–,–,–,–,–
COc1ccc(C(=O)CC(=O)c2ccc(C(C)(C)C)cc2)cc1,inactive,inactive,inactive,inactive and 18.5 µM (active),inactive,inactive,inactive,inactive,inactive and 16.5 µM (active),–,–,–,–,–
C=CC(C)(CCC=C(C)C)OC(C)=O (configuration not stated),inactive,inactive,–,inactive,inactive,inactive,inactive,inactive,inactive,–,–,–,–,–
CN(C)CCN(Cc1cccs1)c1ccccn1,inactive,inactive,inactive,inactive,inactive,inactive,inactive,inactive,inactive,–,–,–,–,–
CCCCNS(=O)(=O)c1ccccc1,inactive,inactive,inactive,inactive,inactive,inactive,inactive,inactive,48.6 µM (active),–,–,–,–,–
O=C(OCc1ccccc1)c1ccccc1O,inactive,–,–,inactive,inactive,inactive,inactive,inactive,61.1 µM (active),–,–,–,–,–
C=C(C)C1CC=C(C)CC1 (configuration not stated),inactive,inactive,inactive,–,inactive,inactive,inactive,inactive,–,–,–,–,–,–
CN1C(C(=O)Nc2ccccn2)=C(O)c2ccccc2S1(=O)=O,inactive,inactive,inactive,inactive,inactive,inactive,inactive,inactive,5.69 µM (active) and 4.9 µM (active),–,–,–,–,–
CCC(C)OC(=O)c1ccc(O)cc1 (configuration not stated),inactive,inactive,inactive,–,inactive,inactive,inactive,inactive,24.5 µM (active) and 17.2 µM (active),–,–,–,–,–
CC(=O)C1(C)CC2=C(CCCC2(C)C)CC1C (configuration not stated),inactive,inactive,inactive,–,inactive,inactive,inactive,inactive,–,–,–,–,–,–

SMILES,Potency [1],Potency [2],Potency [3],Potency [4],Potency [5],Potency [6],outcome [7],Potency [8],Potency [9],Potency [10],"fluorescence, relative to Rose Bengal [5]","fluorescence, % of fluorescein control [6]","fluorescence, % of triamterene [7]","fluorescence, % of fluorescent control [8]"
OC(CCl)CCl,inactive,inactive,inactive,inactive,inactive,inactive,inactive,inactive,–,–,–,–,–,–
O=C(c1ccc(OCCN2CCCCC2)cc1)c1c(-c2ccc(O)cc2)sc2cc(O)ccc12,29.8 µM (active) and 68.7 µM (active) and 61.1 µM (active),–,26.6 µM (active) and 54.5 µM (active),inactive,inactive,inactive,inactive,inactive,4.22 µM (active) and 1.72 µM (active) and 4.33 µM (active),29.8 µM (active) and 61.2 µM (active) and 61.1 µM (active),–,–,–,–
c1ccc2c(c1)c1cccc3ccc4cccc2c4c31,60.7 µM (active),inactive,inactive,inactive,inactive,inactive,inactive,inactive,30.6 µM (active),–,–,–,–,–
C=C(C)C(=O)OCCOC(=O)C(=C)C,inactive,inactive,inactive,inactive,inactive,inactive,inactive,inactive,inactive,–,–,–,–,–
COC(=O)c1ccccc1,inactive,inactive,inactive,inactive,inactive,inactive,inactive,inactive,inactive,–,–,–,–,–
CN(C)c1nc(N(C)C)nc(N(C)C)n1,inactive,inactive,inactive,inactive,–,–,–,–,inactive,–,0.105% [at 18.6 µM] (inactive) and 0.0838% [at 3.72 µM] (inactive),-0.0062% [at 18.6 µM] (inactive) and 0.0151% [at 3.72 µM] (inactive),0.0425% [at 18.6 µM] (inactive) and 0.0657% [at 3.72 µM] (inactive),0.0163% [at 18.6 µM] (inactive) and 0.505% [at 3.72 µM] (inactive)
Cc1[nH]c(=O)c(C#N)cc1-c1ccncc1,inactive,–,inactive,inactive,inactive,inactive,inactive,inactive,–,inactive,–,–,–,–
Nc1ccc(S(=O)(=O)Nc2cnc3ccccc3n2)cc1,inactive,inactive,inactive,inactive,inactive,inactive,inactive,inactive,inactive,–,–,–,–,–
CCOCCOCCO,inactive,inactive,inactive,inactive,inactive,inactive,inactive,inactive,–,–,–,–,–,–
COc1ccc(OC)c(C(O)CNC(=O)CN)c1 (configuration not stated),inactive,inactive,inactive,inactive,inactive,inactive,inactive,inactive,inactive,–,–,–,–,–
CC(=O)Oc1ccccc1C(=O)Nc1ncc([N+](=O)[O-])s1,5.96 µM (active),1.33 µM (active),18.8 µM (active) and 22.1 µM (active),0.556 µM (active),inactive,inactive,inactive,inactive,1.5 µM (active) and 351 nM (active),–,–,–,–,–
CC(C)CC(C)(O)C#CC(C)(O)CC(C)C (configuration not stated),inactive,–,inactive,inactive,inactive,inactive,inactive,inactive,47.6 µM (active) and 48.6 µM (active),inactive,–,–,–,–
CCCc1c(OCCCCc2nn[nH]n2)ccc(C(C)=O)c1O,–,inactive,inactive,inactive,inactive,inactive,inactive,inactive,26.6 µM (active),26.6 µM (active) and inactive,–,–,–,–
OC[C@H]1O[C@@H]2O[C@H]3[C@H](O)[C@@H](O)[C@@H](O[C@H]4[C@H](O)[C@@H](O)[C@@H](O[C@H]5[C@H](O)[C@@H](O)[C@@H](O[C@H]6[C@H](O)[C@@H](O)[C@@H](O[C@H]7[C@H](O)[C@@H](O)[C@@H](O[C@H]8[C@H](O)[C@@H](O)[C@@H](O[C@H]1[C@H](O)[C@H]2O)O[C@@H]8CO)O[C@@H]7CO)O[C@@H]6CO)O[C@@H]5CO)O[C@@H]4CO)O[C@@H]3CO,–,inactive,inactive,inactive,inactive,inactive,inactive,inactive,–,inactive,–,–,–,–
O=C(O)c1ccccc1Nc1cccc(C(F)(F)F)c1,–,inactive,inactive,inactive,inactive,inactive,inactive,inactive,26.6 µM (active) and 43.3 µM (active),–,–,–,–,–
CCCCC/C=C/C=C/C=O,–,inactive,–,inactive,inactive,inactive,inactive,inactive,60.6 µM (active) and 54.5 µM (active),54 µM (active),–,–,–,–
O=C(/C=C/C=C/c1ccc2c(c1)OCO2)N1CCCCC1,–,10.9 µM (active),inactive,inactive,inactive,inactive,inactive,inactive,–,–,–,–,–,–
COc1c(Cl)c(Cl)c(Cl)c(Cl)c1Cl,–,inactive,inactive,inactive,inactive,inactive,inactive,inactive,–,–,–,–,–,–
CCCCc1oc2ccccc2c1C(=O)c1cc(I)c(OCCN(CC)CC)c(I)c1,–,inactive,inactive,inactive,inactive,inactive,inactive,inactive,–,26.6 µM (active) and 48.9 µM (active),–,–,–,–
COc1ccccc1/C=C/C=O,–,inactive,inactive,inactive,inactive,inactive,inactive,inactive,inactive,inactive,–,–,–,–
Cc1cc2nc3c(=O)[nH]c(=O)nc-3n(C[C@H](O)[C@H](O)[C@H](O)CO)c2cc1C,–,inactive,inactive,inactive,inactive,35.5 µM (active) [middle of 4 runs],inactive,inactive,–,inactive,–,–,–,–
O=C1OC2(c3cc(Br)c(O)c(Br)c3Oc3c2cc(Br)c(O)c3Br)c2c(Cl)c(Cl)c(Cl)c(Cl)c21,–,inactive,9.7 µM (active) and 37.1 µM (active),inactive,1.41 µM (active) and 7.94 µM (active),17.8 µM (active),inactive,2.51 µM [fluorescent] (active) and 14.1 µM [fluorescent] (active),–,54.5 µM (active),–,–,–,–
Cc1ccc(C(=O)c2cc(O)c(O)c([N+](=O)[O-])c2)cc1,–,inactive,30.6 µM (active),inactive,inactive,inactive,inactive,inactive,26.6 µM (active) and 4.86 µM (active),23.7 µM (active) and 54.5 µM (active),–,–,–,–
